Screening data as filed in PubChem.
Abs 340nm – compound absorbs light at 340 nm; compound absorbance at 340 nm, fold over control; fold change at 10 µM; 65,000 tested, under 10 active;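 active = at 10 µM dose, initial 340 nm absorbance at least 2 fold that of control wells; inactive = change under 2 fold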;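 note: initial absorbance extrapolated from kinetic A340 decline of NADH oxidation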
Fluor 339 460 – intrinsic fluorescence of library compounds, ex339/em460 – biochemical, MLSMR library, data from DPM-DC assay, artefact control, profiling panel | compound autofluorescence, ex339/em460 nm, NADH buffer; hits give high values; 1 = no-compound wells, NADH background | fluorescence fold increase at 10 µM | 65,000 tested, 5.5% active | AID 709;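 active = at 10 µM, mean starting fluorescence two-fold or more over control wells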;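 note: signal is the first read of a kinetic run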
Spn DPM-DC inh – inhibitors of Streptococcus pneumoniae diphosphomevalonate decarboxylase; purified DPM-DC, PK/LDH coupled NADH fluorescence; calls only at 10 µM; 65,000 tested, 0.49% active; AID 556;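 active = the 320 compounds with the highest percent inhibition in the single-dose primary screen, excluding strongly autofluorescent ones, cut at about 32% in these data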;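 note: kinetic rate of NADH fluorescence loss reporting ADP formed by the decarboxylase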
NADH enzymes – inhibitors of enzymes used to reach an NAD/NADH endpoint | IC50, µM (doses to about 10 µM), for inactives: top-dose inhibition | coupled PK/LDH NADH assays, four targets | 65,000 tested, 0.02% active | AID 774;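 active = single-dose screening hits from any of four coupled enzyme assays that gave an IC50 when retested across doses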;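 note: the DPM-DC format reads NADH fluorescence rather than 340 nm absorbance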
Spn MK inh – S. pneumoniae mevalonate kinase inhibition | purified MK, PK/LDH-coupled NADH absorbance 340 nm | 65,000 tested, 0.48% active | inhibition, % at 10 µM;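 active = ranked among the strongest by inhibition in the single 10 µM screen, a fixed top-ranked set picked for dose follow-up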
Spn PMK inh – S. pneumoniae PMK inhibition. purified PMK, PK/LDH-coupled NADH absorbance 340 nm. inhibition, % at 10 µM. 65,000 tested, 0.49% active;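 active = top-ranked compounds by inhibition in the single 10 µM screen, taking a fixed number of the strongest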;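 note: 0% = full reaction with DMSO carrier and 100% = background rate without enzyme reaction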
An asterisk follows results filed as active; i = inactive; . = no result shown; + = active, no number; [ ] = another dose, or the depositor's remark. An excerpt weighted towards active compounds, which were near 6.3% of everything screened.

SMILES	Abs 340nm	Fluor 339 460	Spn DPM-DC inh	NADH enzymes	Spn MK inh	Spn PMK inh
COC(=O)COc1cc(C)cc2oc(=O)c(CC(=O)OC)c(C)c12	1.1	2.1*	.	6%	11	1
CS/C(=N\S(=O)(=O)c1cccs1)NC(=O)CSc1nc2ccccc2s1	1	1.3	i	4%	3	7
COc1cccc2[nH]c3c(N4CCCC(C)C4)ncnc3c12 (configuration not stated)	1.1	3.4*	.	10%	9	10
COCCCn1c(-c2ccc(OC)cc2)nc2nc3ccccc3nc21	1.1	4*	.	2%	0	3
O=C(O)c1cc(-c2ccccc2)nc2ccccc12	1	1	i	2%	4	1
C=C1Cn2c(nnc2-c2ccc(Cl)cc2)S1	1	1.1	i	4%	7	4
CC1CN(S(=O)(=O)c2cccc(-c3cn4cccnc4n3)c2)CC(C)O1 (configuration not stated)	1.1	3.8*	.	5%	5	4
O=C(COC(=O)c1cc(-c2cccs2)nc2ccccc12)NCc1ccco1	1	4.9*	.	9%	2	15
N#Cc1nc(-c2ccco2)oc1N1CCC(C(N)=O)CC1	1	3.9*	.	13%	11	14
N=c1c(S(=O)(=O)c2ccccc2)cc2c(=O)n3ccccc3nc2n1CCN1CCOCC1	1.1	3.7*	.	8%	13	3
COc1cccc2cc(C(=O)N3CCc4ccccc4C3)c(=O)oc12	1.1	1.2	i	5%	5	9
O=C(CCc1nc(-c2ccccc2)no1)NCC1CCCO1 (configuration not stated)	1	1.1	i	6%	7	10
CC(=O)Oc1ccccc1-c1nc(C)nc(N(C)C(C)=O)n1	1.1	1.1	i	3%	1	0
N#Cc1c(-c2ccccc2)cc(C2CC2)nc1N	1.1	3.6*	.	2%	1	3
CCOC(=O)c1c(NC(=O)c2ccc(-n3cnnn3)cc2)sc2c1CCCC2	1.1	3*	i	14%	3	13
CN(Cc1ccccc1)c1nc2c(c(=O)[nH]c(=O)n2C)n1C	1	1	i	7%	10	12
Cn1c(/C=N/n2cnnc2)nc2ccccc21	1	2.5*	.	3%	6	7
Cn1c(OCc2ccc3c(c2)OCO3)nc2c1c(=O)n(Cc1cccc(Cl)c1)c(=O)n2C	1	1.1	i	5%	.	10
Cc1nc2oc(C(=O)c3ccccc3)c(N)c2c2c1COC(C)(C)C2	1.2	1.2	i	5%	6	0
CCOc1nc(-c2ccccc2)ccc1-c1noc(-c2cccnc2)n1	1	1.9	.	3%	0	13
COc1ccccc1-c1cn(S(=O)(=O)c2ccc(F)cc2)nc1N	1	1.1	i	5%	12	2
COCC(=O)Nc1nc2n(n1)C(c1ccc(Cl)cc1)CC(c1ccc(OC)cc1)N2 (configuration not stated)	0.99	2.5*	i	12%	10	6
COC(=O)c1cc(NCc2ccc3c(c2)OCO3)ccc1N1CCOCC1	0.99	1.7	i	9%	11	10
COc1cc2c(C#N)c(N3CCc4ccccc4C3)nc(N)c2c(N)n1	1	2.2*	.	0%	0	0
CCOC(=O)c1ccccc1NC(=O)CSc1nnc(Cc2cccn2C)n1-c1ccc(C)cc1	1	2*	i	4%	6	7
SMILES	Abs 340nm	Fluor 339 460	Spn DPM-DC inh	NADH enzymes	Spn MK inh	Spn PMK inh
CC(=O)C(C(C)=O)c1c(Cl)c(O)c(O)c2c(C(=O)c3ccccc3)coc12	1.1	1	i	1%	2	0
CC(C)CN1CN(S(=O)(=O)c2cccs2)c2nc3ccccc3nc21	1.1	1.4	i	5%	9	7
OCCCc1nc2n(n1)C(c1ccccc1Cl)C=C(c1cccs1)N2 (configuration not stated)	1.1	3.8*	.	4%	0	7
COC(=O)c1c(NC(=O)c2cccs2)sc2c1CCC(C)C2 (configuration not stated)	1.1	3.1*	i	5%	3	6
CCOC(=O)N1CCN(c2c(-c3ccccc3)c3cc(Cl)ccc3[nH]c2=O)CC1	1.1	2.5*	i	6%	3	1
COC(=O)c1[nH]c2ccc(C)cc2c1NC(=O)CN1CCCCC1C (configuration not stated)	1.1	2.3*	i	11%	8	11
CCOC(=O)c1[nH]c2ccccc2c1NC(=O)CN1CCCCC1	1	1.5	i	9%	12	6
CCOC(=O)CCc1c(C)nc2cc(-c3ccc(F)cc3)[nH]n2c1=O	0.99	1.4	i	4%	8	11
CCOC(=O)c1[nH]c2ccc(OC)cc2c1NC(=O)C(C)N1CCC2(CC1)OCCO2 (configuration not stated)	1.1	3.8*	.	8%	9	6
O=C1OC(Nc2ccc(Br)cn2)c2ccccc21 (configuration not stated)	1	1.1	i	3%	3	5
COCCCn1c(CCC(=O)O)ccc1-c1cccs1	1.1	4*	.	9%	12	5
CC(C)(C)NC(=O)c1ccc2nccnc2c1	1	1.1	i	7%	11	10
COc1cccc(C2C(C(=O)OCc3ccccc3)=C(C)Nc3ncnn32)c1OC (configuration not stated)	1	1.1	i	4%	6	6
CC(=O)c1c(C)[nH]c(C(=O)OCC(=O)Nc2cc(C(F)(F)F)ccc2N2CCOCC2)c1C	0.99	1.1	i	5%	6	10
O=C(Nc1cnn(C23CC4CC(CC(C4)C2)C3)c1)c1cnn2c(C(F)(F)F)cc(-c3ccco3)nc12	1	1.1	i	4%	12	6
CC(Sc1cccc(C(F)(F)F)c1)C(=O)NC(N)=O (configuration not stated)	1	1.1	i	6%	5	14
Cc1nnc2sc(-c3ccc(NC(=O)c4ccc(-c5ccc(Cl)cc5Cl)o4)cc3)nn12	1.1	3.9*	.	6%	11	1
CCC(C)NC(=O)CSC1=Nc2ccccc2C2=NC(CC(=O)NCc3ccccc3)C(=O)N12 (configuration not stated)	1	2.1*	i	6%	11	14
COc1ccc(-n2nc(C(=O)NCc3ccco3)c3c4ccccc4n(C)c3c2=O)cc1	1.1	4.8*	.	4%	0	8
CCc1c(C)c2ccc(OCC(N)=O)cc2oc1=O	1.2	3.7*	.	1%	1	0
COc1cc(OC)c(Cl)cc1N	1	0.99	i	6%	7	7
CN(C)c1nc(Oc2ccc(=O)[nH]n2)nc(N2CCCCC2)n1	1	1	i	5%	9	6
C=CCc1ccccc1OCC(CN1CCCCC1)OC(C)=O (configuration not stated)	0.99	1.3	i	6%	0	18
